Measurements taken from ChEMBL document CHEMBL3433997, “St. Jude Leishmania screening dataset” (2016).

Assays:
Type in all cases: functional
[1] = biological target: Solute carrier family 2, facilitated glucose transporter member 1 (Homo sapiens) (UniProt P11166); experiment: ST_JUDE_LEISH: Cytotoxicity at 2uM final concentration against transgenic Leishmania Mexicana promastigotes LmGLUT1 that are glucose transport deficient and complemented with the human glucose transporter GLUT1. Activity is measured by DNA content using SYBR green in vitro
[2] = biological target: Hexose transporter 1 (Plasmodium falciparum) (UniProt O97467); experiment: ST_JUDE_LEISH: Cytotoxicity at 2uM final concentration against transgenic Leishmania Mexicana promastigotes LmPfHT that are glucose transport deficient and complemented with the Plasmodium falciparum hexose transporter. Activity is measured by DNA content using SYBR green in vitro
[3] = biological target: Glucose transporter (Leishmania mexicana) (UniProt O61059); experiment: ST_JUDE_LEISH: Cytotoxicity at 2uM final concentration against transgenic Leishmania Mexicana promastigotes LmGT2 that are glucose transport deficient and complemented with the L. Mexicana glucose transporter 2. Activity is measured by DNA content using SYBR green in vitro

Sequence of Solute carrier family 2, facilitated glucose transporter member 1 (Homo sapiens) (P11166 whole entry): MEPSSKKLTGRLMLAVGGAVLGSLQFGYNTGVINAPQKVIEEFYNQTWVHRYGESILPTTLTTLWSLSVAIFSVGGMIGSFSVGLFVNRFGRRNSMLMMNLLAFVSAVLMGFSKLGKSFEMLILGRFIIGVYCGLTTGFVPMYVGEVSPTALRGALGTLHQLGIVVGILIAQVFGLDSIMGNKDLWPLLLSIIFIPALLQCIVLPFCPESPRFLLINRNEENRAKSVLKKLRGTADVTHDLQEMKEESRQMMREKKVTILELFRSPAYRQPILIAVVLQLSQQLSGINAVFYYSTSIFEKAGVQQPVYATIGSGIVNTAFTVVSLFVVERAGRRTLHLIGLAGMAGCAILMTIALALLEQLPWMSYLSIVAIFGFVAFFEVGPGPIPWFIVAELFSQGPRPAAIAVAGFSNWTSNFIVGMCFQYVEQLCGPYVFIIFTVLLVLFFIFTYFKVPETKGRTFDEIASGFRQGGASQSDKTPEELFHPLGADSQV

Row | SMILES | inhibition [1] [%] | inhibition [2] [%] | inhibition [3] [%]
1 | COc1ccc(Br)cc1/C=C/C(=O)Nc1ccc2c(c1)CCCN(C)C2 | 0.84 | 3.78 | 3.56
2 | Cc1sc2nc(CN3CCCC3)nc(-n3c(NCCO)nc4ccccc43)c2c1C | 4.18 | 5.54 | 5.9
3 | CN(/N=C/C=C/c1ccc(Cl)cc1)c1nc(NCCc2ccc(O)cc2)nc(N2CCNCC2)n1 | -0.76 | 0.71 | -0.16
4 | NCC1CCCN1Cc1cccc(-c2ccc(-c3nc4cc(C(F)(F)F)ccc4[nH]3)s2)c1 (stereo unspecified) | 1.28 | 0.87 | 0.38
5 | NCc1ccc(-c2ccccc2CNC2CCN(Cc3ccccc3)CC2)cc1 | 2.4 | 2.46 | 1.44
6 | COc1cc(N(Cc2ccc(F)cc2)C(=O)c2ccc(-c3ccccc3)cc2)ccc1OCCN1CCCC1 | 9.7 | 5.41 | 7.12
7 | CC1(C)NC(N)=NC(=N)N1OCc1cccc(Cl)c1Cl | 2.02 | 3.75 | 2.46
8 | COc1ccc(C(=O)NCCCCN2CCC(c3ccc4c(c3OC)CCCC4)CC2)cc1-c1ccc(C(F)(F)F)cc1 | -1.89 | 0.84 | -1.69
9 | CC(C)(C)NCCN(Cc1ccc(-c2ccc(C(F)(F)F)cc2)cc1)C(=O)Cn1c(CCc2cccc(F)c2F)nc(=O)c2c1CCC2 | 6.13 | 7.22 | 7.29
10 | CCCCN1CCCC[C@H]1[C@@H](O)c1ccnc2ccc(OCC)cc12 | 2.63 | 3.12 | 3.68
11 | CC1CCCN(C(=O)C(C)Nc2cc(Cl)ccc2N2CCOCC2)C1 (stereo unspecified) | 1.2 | 1.09 | -0.78
12 | FC(F)(F)c1ccc2[nH]ccc(=NN=Cc3ccc(Cl)cc3)c2c1 | 3.42 | 3.11 | 2.9
